One assay addresses Albumin (Bos taurus) (UniProt P02769). The experiment in a line: compounds binding labelled BSA control protein – biochemical, small-molecule microarray, Alexa647 label, 635/667 nm fluorescence, artefact control for SMM control protein annotation, profiling panel (AID 1118).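 Further: score merges 667 nm emission intensity and signal-to-noise per printed compound spot.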 The following applies: BSA-A647 binding, fluorescence 635 nm, higher = more signal.
Assay [1] in a line: probe aXIP binding to arrayed compounds – biochemical, NeuroSMM set, 635/667 nm fluorescence, primary screen (AID 1119).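 Further: probe is the protein aXip251-270 applied at 1 µg/mL to compound-printed slides; binding of probe to printed compounds measured as 667 nm fluorescence plus signal to noise.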 As to conditions: small-molecule microarray, higher = more signal, called active from +8 up or from −8 down.
The nature of assay [2]: probe aNOTCH3 binding on compound microarray – biochemical, small-molecule microarray, 635/667 nm fluorescence, primary screen (AID 1120).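 Further: probe is a biotin-tagged antibody raised against NOTCH3 rather than NOTCH3 protein; score merges spot fluorescence near 667 nm with spot signal to noise.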 The following applies: higher = more signal.
Assay [3] in a line: probe aNOTCH2 binding on compound microarray – biochemical, small-molecule microarray, 635/667 nm fluorescence, primary screen (AID 1121).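 Further: score merges feature fluorescence read at 667 nm with its signal to noise.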 As to conditions: higher = more signal.
Assay [4] concerns the target Carbonic anhydrase 2 (Homo sapiens) (UniProt P00918). Kind of assay: compounds binding carbonic anhydrase 2 – biochemical, small-molecule microarray, Alexa647-labelled CAII, profiling panel (AID 1122). As to conditions: CAII-A647 binding fluorescence, higher = more signal.
Assay [5] can be described thus: COS7 lysate on small-molecule microarray, probe aHis, 635 nm (AID 1123).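 Further: z-score combines 667nm fluorescence intensity with signal-to-noise per printed compound spot.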 As to conditions: COS7 cell lysate, fluorescence, higher = more signal.
The nature of assay [6]: probe aLAP1 signal on lysate-treated microarray – cell lysate, small-molecule microarray, COS7 lysate, primary screen (AID 1124).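 Further: lysate comes from COS7 cells expressing LAP1 and is applied at 0.3 µg/mL; score merges spot fluorescence near 667 nm with signal-to-noise over triplicate slides.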 As to conditions: probe aLAP1, fluorescence, higher = more signal.
In another assay the test system is Sam68 (KHDRBS1). Kind of assay: compounds binding KHDRBS1 protein – biochemical, small-molecule microarray, 635 nm fluorescence, primary screen (AID 1125).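 Further: score merges 667 nm channel intensity with signal to noise over triplicate slides.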 As to conditions: higher = more signal.
For assay [7], the system named is Chordin-like protein 2 (CHRDL2). Kind of assay: compounds binding chordin-like 2 – biochemical, small-molecule microarray, 635 nm fluorescence, primary screen (AID 1126).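 Further: printed compound slides probed with Chrdl2 protein at 4 µg/mL for 1 h at 4 C; score merges 667 nm emission intensity with signal to noise over three replicate slides.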 As to conditions: fluorescence 635 nm, higher = more signal.
Assay [8] has as its target Concanavalin-A (Canavalia ensiformis) (UniProt P02866). Kind of assay: compounds binding concanavalin A lectin – biochemical, small-molecule microarray, Alexa647 label, 635 nm, artefact control for SMM control protein annotation, primary screen (AID 1127).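 Further: z combines 667 nm emission intensity with signal-to-noise across three replicate slides.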 The following applies: ConA-A647 binding fluorescence, higher = more signal.

Active and inactive are the calls of the source.

Sequence of Concanavalin-A (Canavalia ensiformis) (P02866 whole entry, looked up): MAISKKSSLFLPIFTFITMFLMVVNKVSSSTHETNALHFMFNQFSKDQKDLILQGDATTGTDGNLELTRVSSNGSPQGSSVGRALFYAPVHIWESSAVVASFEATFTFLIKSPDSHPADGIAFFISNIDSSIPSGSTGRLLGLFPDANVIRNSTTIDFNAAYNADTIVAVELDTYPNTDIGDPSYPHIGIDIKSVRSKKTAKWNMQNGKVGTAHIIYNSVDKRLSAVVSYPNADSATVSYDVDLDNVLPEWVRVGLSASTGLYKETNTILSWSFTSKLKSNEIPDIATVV
Sequence of Albumin (Bos taurus) (P02769 whole entry, looked up): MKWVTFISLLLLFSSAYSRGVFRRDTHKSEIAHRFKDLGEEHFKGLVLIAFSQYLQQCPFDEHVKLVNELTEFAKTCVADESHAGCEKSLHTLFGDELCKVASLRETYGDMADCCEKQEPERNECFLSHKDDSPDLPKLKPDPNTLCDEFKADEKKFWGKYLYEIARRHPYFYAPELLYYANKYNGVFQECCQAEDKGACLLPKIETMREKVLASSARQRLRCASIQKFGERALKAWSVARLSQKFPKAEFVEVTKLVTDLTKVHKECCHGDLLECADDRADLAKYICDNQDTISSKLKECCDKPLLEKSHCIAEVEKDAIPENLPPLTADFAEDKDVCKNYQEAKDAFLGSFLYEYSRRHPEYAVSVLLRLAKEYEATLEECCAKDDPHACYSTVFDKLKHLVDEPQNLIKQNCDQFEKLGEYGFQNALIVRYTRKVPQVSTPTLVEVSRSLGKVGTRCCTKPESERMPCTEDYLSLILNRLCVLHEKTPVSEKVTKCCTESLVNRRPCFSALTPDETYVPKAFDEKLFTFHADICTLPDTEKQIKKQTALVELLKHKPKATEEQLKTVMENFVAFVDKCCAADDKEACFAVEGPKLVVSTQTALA

Take `NC(N)=NCCCn1cc(CNC(=O)[C@@H](N)Cc2ccccc2)nn1`: the composite z-score with Albumin (Bos taurus) was 0.0958; in assay [2], 0.0126; in [3], -0.0279; in assay [4] it was 0.948; in assay [5], 0.96; in assay [6], 0.155. The composite z-score in the assay on Sam68 (KHDRBS1) was -0.103; in assay [7] it was 0.57; in assay [8] it was -0.739. For the same compound, the composite Z-score in assay [1] was 0.79 (inactive).

Turning to `COC(=O)[C@@]1(Cc2ccc(F)cc2)[C@H]2c3cc(C(=O)N4CCCC4)n(CCN4CNCC4=O)c3C[C@H]2CN1C(=O)c1ccccc1`, the composite z-score in the assay with Albumin (Bos taurus) was 0.975; in [2] it was 0.323; in assay [3], -0.0345; in [4] it was 0.766; in assay [5], 3.18; in assay [6], 0.197. Besides, the composite z-score in the assay on Sam68 (KHDRBS1) was 0.592; in assay [7], -0.834; in assay [8] it was 0.63. Moreover, in [1], the composite Z-score was -0.476 (inactive).

Regarding `COc1cc2c(cc1OC)CN(C(=O)[C@@H]1[C@H]3C(=O)O[C@H](c4ccccc4)[C@H](c4ccccc4)N3[C@H](c3ccc(OCCO)cc3)[C@@]13C(=O)Nc1ccccc13)CC2`, the composite z-score is 0.299 with Albumin (Bos taurus); 0.131 in assay [2]; -0.114 in [3]; 0.634 in assay [4]; 2.25 in assay [5]; 0.141 in assay [6]. Besides, the composite z-score in the assay with Sam68 (KHDRBS1) worked out at 1.31; in assay [7], 0.508; in assay [8] it was 1.15. Moreover, the composite Z-score in [1] is 0.817 (inactive).

Turning to `CC(C)(C)OC(=O)CC[C@@]1(C(=O)NCc2ccccc2)N=C(c2ccc(OCCCO)cc2)O[C@@H]1c1ccccc1N=[N+]=[N-]`, the composite z-score in the assay with Albumin (Bos taurus) stood at 0.952; in [2] it was 0.66; in assay [3] it was 0.115; in [4], 0.73; in assay [5], 2.97; in assay [6], 0.935. Further, the figures for the composite z-score (in the assay with Sam68 (KHDRBS1); in assay [7]; in assay [8]) were 1.29, 0.134 and 1.04, respectively. Also, the composite Z-score in assay [1] was 0.399 (inactive).

On to `NC(=O)NCC#Cc1ccc2c(c1)[C@]1(C(=O)N2)[C@H](C(=O)O)[C@H]2C(=O)O[C@H](c3ccccc3)[C@H](c3ccccc3)N2[C@@H]1c1ccc(OCCO)cc1`, for which the composite z-score in the assay with Albumin (Bos taurus) is 0.351; in [2], -0.161; in [3] it was -0.143; in assay [4] it was 0.355; in assay [5], 0.822; in assay [6], 0.613. The composite z-score in the assay on Sam68 (KHDRBS1) came to 1.27; in assay [7], 0.241; in [8], 0.962. Also, the composite Z-score in [1] was -0.131 (inactive).

As to `C=CC[C@]1(C(=O)O)COC(c2ccc(OCCCO)cc2)=N1`, the composite z-score was 0.157 with Albumin (Bos taurus); -0.0967 in assay [2]; -0.222 in assay [3]; 0.969 in [4]; 1.14 in [5]; 0.308 in assay [6]. For the same compound, the composite z-score was 0.343 in the assay on Sam68 (KHDRBS1), 0.422 in [7] and -0.427 in [8]. Moreover, in [1], the composite Z-score was 0.0512 (inactive).

As to `C[C@@H]1NC(=O)[C@@]23C(=O)N[C@@H](Cc4ccccc4)C2[C@H](C)[C@@]2(C)O[C@H]2C3/C=C/C/C=C\CNC(=O)[C@@H]2CCCN2C1=O` (stereo not given in full), the composite z-score was -0.397 with Albumin (Bos taurus); -0.078 in assay [2]; -0.139 in assay [3]; 0.742 in assay [4]; -0.0175 in assay [5]; -0.11 in [6]. Also, the composite z-score is -1 in the assay on Sam68 (KHDRBS1), 0.18 in assay [7] and -0.327 in assay [8]. The composite Z-score in assay [1] was -0.433 (inactive).

For `COc1ccc(-c2nc(-c3ccccc3)c3c(c2C)CO[Si]3(C(C)C)C(C)C)cn1`, the composite z-score in the assay with Albumin (Bos taurus) is -0.475; in assay [2] it was -0.126; in assay [3], -0.0921; in assay [4], 0.0924; in assay [5], 0.583; in assay [6], -0.209. The composite z-score is 0.152 in the assay with Sam68 (KHDRBS1), 0.151 in assay [7] and -0.209 in assay [8]. Further, the composite Z-score in [1] was 0.428 (inactive).

With `CN(C)c1ccc(C(O)C2C=CC3C(=O)N(c4ccccc4)C(=O)C3N2Nc2ccc([N+](=O)[O-])cc2)cc1` (stereo not given), the composite z-score is 0.653 in the assay with Albumin (Bos taurus); 0.307 in assay [2]; -0.133 in assay [3]; 0.27 in assay [4]; 2.1 in assay [5]; 0.15 in assay [6]. Further, the composite z-score with Sam68 (KHDRBS1) was 1.29; in [7], -0.437; in assay [8], 1.05. The composite Z-score in assay [1] is 0.103 (inactive).

Consider `C[C@@H]1ON(c2ccc(C(=O)OC(C)(C)C)cc2)[C@H](c2ccc(O)cc2)[C@H]1C(=O)N1C(=O)OC[C@H]1Cc1ccccc1`, for which the composite z-score in the assay with Albumin (Bos taurus) was 0.31; in assay [2] it was 0.0836; in [3], -0.0449; in assay [4] it was 0.217; in assay [5], 0.58; in [6], 0.581. Besides, the composite z-score in the assay with Sam68 (KHDRBS1) was determined as 1.31; in [7] it was 0.448; in assay [8], 1.03. In [1], the composite Z-score is 0.522 (inactive).

Turning to `COCCCNC(=O)[C@]1(CCS(=O)(=O)c2ccccc2)N=C(c2ccc(OCCCO)cc2)O[C@@H]1c1ccccc1N=[N+]=[N-]`, the composite z-score with Albumin (Bos taurus) was 1.02; in [2], 0.486; in assay [3], -0.143; in assay [4], 0.569; in assay [5], 2.39; in assay [6], 0.371. The composite z-score is 1.31 in the assay with Sam68 (KHDRBS1), -0.71 in assay [7] and 1.18 in [8]. In [1], the composite Z-score is 0.778 (inactive).

With `O=C1NC(=O)C2C1C=CC(C(O)c1ccco1)N2Nc1ccccn1` (stereo not given), the composite z-score is -0.176 with Albumin (Bos taurus); -0.133 in assay [2]; -0.0567 in assay [3]; 0.713 in assay [4]; 0.0264 in [5]; 0.861 in assay [6]. Besides, the composite z-score in the assay with Sam68 (KHDRBS1) was 0.14; in assay [7] it was 0.146; in assay [8], -0.0501. Also, the composite Z-score in assay [1] was 0.0674 (inactive).

Take `C=CCOC(=O)[C@H]1[C@@H]2C(=O)O[C@@H](c3ccccc3)[C@@H](c3ccccc3)N2[C@@H](c2ccc(OCCOC(=O)[C@@H]3C[C@@H]4C(=O)N5CCC[C@H]5C(=O)N4[C@@H]3c3ccc(O)cc3)cc2)[C@]12C(=O)Nc1ccc(I)cc12`: the composite z-score was -0.572 with Albumin (Bos taurus); -0.33 in assay [2]; -0.118 in [3]; 0.0118 in assay [4]; 0.897 in assay [5]; 0.163 in assay [6]. Moreover, the composite z-score in the assay on Sam68 (KHDRBS1) was 0.27; in [7], 0.851; in assay [8], 1.01. Also, the composite Z-score in assay [1] was 0.486 (inactive).

Consider `[N-]=[N+]=NCc1ccccc1C[C@@]1(C(=O)N2CCCCC2)N=C(c2ccc(OCCCO)cc2)O[C@@H]1c1ccccc1`, for which the composite z-score is 0.901 with Albumin (Bos taurus); -0.102 in [2]; -0.299 in [3]; 0.606 in assay [4]; 1.28 in assay [5]; -0.0762 in assay [6]. For the same compound, the composite z-score with Sam68 (KHDRBS1) was 1.07; in assay [7], -1.27; in [8] it was 0.64. In addition, the composite Z-score in [1] was 0.269 (inactive).

In the case of `CC(C)[Si](C#C[Si](C(C)C)(C(C)C)C(C)C)(O[C@H](C)c1cn([C@H](CO)Cc2ccccc2)nn1)C(C)C`, the composite z-score with Albumin (Bos taurus) was 0.544; in assay [2] it was -0.0699; in assay [3], -0.145; in assay [4] it was 0.0728; in [5], 0.713; in [6], -0.268. For the same compound, the composite z-score with Sam68 (KHDRBS1) stood at 0.193; in assay [7], 0.498; in assay [8] it was 1.03. The composite Z-score in assay [1] is -0.397 (inactive).

For the origin of these results see PubChem BioAssay.
